TDP1 inh = qHTS Assay for Inhibitors of Tyrosyl-DNA Phosphodiesterase (TDP1) | recombinant TDP1, AlphaScreen DNA substrate cleavage | Tyrosyl-DNA phosphodiesterase 1 (Homo sapiens), Q9NUW8 | 350,000 compounds, 0.28% hits | Potency, µM (top dose mostly 130 µM), for the others: at the highest dose activity change, negative = inhibition, hits mostly inhibitors; also: % is scaled to controls: 0 for no effect and ±100 for the full control effect; nearly all actives have a fitted effect of over 40% in size
Target sequence (Q9NUW8 whole entry, looked up): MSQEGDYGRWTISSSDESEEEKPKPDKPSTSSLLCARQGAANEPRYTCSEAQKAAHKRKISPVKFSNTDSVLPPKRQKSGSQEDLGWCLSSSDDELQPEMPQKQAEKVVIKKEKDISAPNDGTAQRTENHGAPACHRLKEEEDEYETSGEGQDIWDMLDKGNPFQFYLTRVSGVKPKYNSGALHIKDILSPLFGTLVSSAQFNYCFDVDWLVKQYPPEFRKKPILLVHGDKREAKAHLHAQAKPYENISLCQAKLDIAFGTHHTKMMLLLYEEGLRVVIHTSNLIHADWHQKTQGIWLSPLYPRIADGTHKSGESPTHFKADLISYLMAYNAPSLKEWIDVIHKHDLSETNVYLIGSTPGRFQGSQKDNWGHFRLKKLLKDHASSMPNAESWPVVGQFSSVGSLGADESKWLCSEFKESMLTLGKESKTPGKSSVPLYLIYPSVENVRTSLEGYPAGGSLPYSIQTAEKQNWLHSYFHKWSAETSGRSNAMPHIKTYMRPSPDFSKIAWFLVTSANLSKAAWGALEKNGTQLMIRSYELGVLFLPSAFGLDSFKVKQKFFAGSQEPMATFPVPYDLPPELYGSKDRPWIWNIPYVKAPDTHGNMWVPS
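Recombinant human Tdp1 (E. coli-expressed, 1 nM final) preincubated with compounds 15 min at room temperature, then 5'-biotin/3'-phosphotyrosine-FITC DNA substrate (15 nM final) added for 5 min. AlphaScreen beads (10 ug/ml final) added 10 min; cleavage lowers signal.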
TDP1 cell CPT = qHTS for Inhibitors of human tyrosyl-DNA phosphodiesterase 1 (TDP1): qHTS in cells in presence of CPT; Potency, µM (top dose mostly 46.2 µM), for inactives: at the highest dose activity change, negative = growth inhibition, most hits filed as inhibitors; AID 686979, 2013; 420,000 compounds, 12% hits; chicken DT40 Tdp1-/-;hTDP1 cells + 20 nM CPT, ATP luminescence, 48 h; also: % is scaled to controls: 0 for no effect and ±100 for the full control effect; nearly all actives have a fitted effect of over 55% in size
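Chicken DT40 Tdp1-/- cells stably complemented with human TDP1 were seeded at 400 cells/well in medium containing 20 nM camptothecin, exposed to pin-transferred compounds, and grown at 37 °C for at least 48 hr. Viability was read as ATP luminescence.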
TDP1 cell noCPT = qHTS for Inhibitors of human tyrosyl-DNA phosphodiesterase 1 (TDP1): qHTS in cells in absence of CPT; DT40 Tdp1-/- hTDP1 cells, no CPT, ATP luminescence, 48 h; Potency, µM (series often up to 46.2 µM), inactives show top-dose activity change, negative = growth inhibition, usual class: inhibitors; 420,000 compounds, 15% hits; also: % is scaled to controls: 0 for no effect and ±100 for the full control effect; nearly all actives have a fitted effect of over 55% in size
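Luminescent ATP content (CellTiter-Glo) served as the growth readout. Knockout chicken DT40 cells expressing human TDP1 were exposed to compounds without camptothecin for a minimum 48 hr at 37 °C.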
ClpP mod = qHTS Assay for Activators of ClpP. ATP-dependent Clp protease proteolytic subunit (Bacillus subtilis (strain 168)), P80244. purified B. subtilis ClpP, FRET peptide cleavage, 20 min. Potency, µM (top dose mostly 57.5 µM), inactives show at the top dose activity change, negative = active. 340,000 compounds, 1.9% hits. AID 651965, 2013; active = well fitted falling curve with a large enough effect; inconclusive = small, poorly fitted or top-dose-only effect; inactive = no such curve, though single readings can be large or run the other way; also: the source files actives as falling curves though it sought activators and does not explain the sign; nearly all actives have a fitted effect of over 65% in size
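Buffer: 100 mM Tris/HCl pH8, 100 mM KCl, 0.05% low protease BSA, 2.5% glycerol, 0.01% Tween-20. ClpP 10 microg/mL final; 20 min RT; delta FRET normalized to ADEP and DMSO controls.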
* = called active by the depositor; ! = a repeat was not active; [ ] = dose if it differs, or a comment. Rows were chosen to be rich in hits. Some 17% of all compounds tested hit in one or more screens of this group. Unless noted, calls follow the shape of the dose curve; as a rule, active = well fitted curve in the direction sought with a large enough effect; inconclusive = small, poorly fitted or top-dose-only effect, or another doubt; inactive = no such curve, though single readings can be large; an effect the other way counts as inactive or inconclusive. Potency is read from the fitted curve at half-maximal effect.

Screening O=C(CSc1nc2ccccc2c(=O)n1-c1ccccc1)Nc1ccc2c(c1)CCC2 returned TDP1 cell CPT inconclusive, TDP1 cell noCPT 21µM* and ClpP mod -9%.
`O=P(Oc1ccc(Cl)cc1)(N1CC1)N1CC1` gave TDP1 cell CPT 6.5µM* and TDP1 cell noCPT inconclusive.
CCCOC(=O)c1ccc(-[n+]2c(-c3ccccc3)cc(-c3ccccc3)cc2-c2ccccc2)cc1 was read as TDP1 inh 7%, TDP1 cell CPT 1.2µM*, TDP1 cell noCPT 1.2µM* and ClpP mod -18%.
Cc1nc2cc(C(F)(F)F)ccc2n1C1CCN(Cc2nnnn2Cc2cccs2)CC1 was read as TDP1 inh 0%, TDP1 cell CPT 16µM*, TDP1 cell noCPT 16µM* and ClpP mod 1%.
`Cn1cc(C(=O)Cc2ccccc2)c2ccccc21` gave TDP1 inh 4%, TDP1 cell CPT 16µM*, TDP1 cell noCPT inconclusive and ClpP mod -4%.
`c1ccc(CN2CCC3(CCNCC3)CC2)cc1` gave TDP1 cell CPT 4.6µM* and TDP1 cell noCPT 3.3µM*.
For COC(=O)C1=C(c2ccc(OC(F)(F)F)cc2)C[C@@H]2CC[C@H]1N2C(=O)N1CCCCC1 the results were TDP1 inh -3%, TDP1 cell CPT 2.6µM*, TDP1 cell noCPT 2.1µM* and ClpP mod 2%.
`CCN(c1ccccc1)S(=O)(=O)c1cccc(C(=O)NCc2cccnc2)c1` gave TDP1 cell CPT inconclusive, TDP1 cell noCPT inconclusive and ClpP mod -2%.
Cc1cc(/C=C2\C(=O)NC(=O)N(Cc3ccccc3)C2=O)c(C)n1-c1ccc(Cl)c(C(=O)O)c1 was read as TDP1 cell CPT 2%, TDP1 cell noCPT 1% and ClpP mod -4%.
Nc1nnc(Sc2ncccc2[N+](=O)[O-])s1 was read as TDP1 inh 3%, TDP1 cell CPT inconclusive, TDP1 cell noCPT 16µM* and ClpP mod -9%.
Screening COc1cc(OC)c2c(c1)OC(c1ccc(OC)c(OC)c1)C(O)C2 (configuration not stated) returned TDP1 inh 8%, TDP1 cell CPT -29% and TDP1 cell noCPT -26%.
For COc1ccc(OCC(=O)N2CCN(CCc3ccccn3)CC2)cc1 the results were TDP1 inh -3%, TDP1 cell CPT 5%, TDP1 cell noCPT -15% and ClpP mod 1%.
`O=C(Oc1ccc2ccc(OC(=O)N3CCCCCC3)cc2c1)N1CCCCCC1` gave TDP1 inh -3%, TDP1 cell CPT 12µM*, TDP1 cell noCPT 21µM* and ClpP mod 3%.
For CCSc1nnc(NC(=O)c2cccn(Cc3ccccc3Cl)c2=O)s1 the results were TDP1 inh 1%, TDP1 cell CPT 2%, TDP1 cell noCPT 11% and ClpP mod 0%.
Screening CCOC(=O)C1CCCN(C(=O)c2ccc3oc(Cc4ccccc4)nc3c2)C1 (configuration not stated) returned TDP1 inh 4%, TDP1 cell CPT -5%, TDP1 cell noCPT inconclusive and ClpP mod 1%.
Screening CCOC(=O)C1(c2ccccc2)CCN(CCC(=O)Nc2ccc(OC)cc2)CC1 returned TDP1 cell CPT inconclusive, TDP1 cell noCPT inconclusive and ClpP mod -7%.
`CN(C(=O)Oc1ccc(Cl)c2cccnc12)c1ccccc1` gave TDP1 inh 6%, TDP1 cell CPT -15%, TDP1 cell noCPT -15% and ClpP mod -5%.
`CN(Cc1ccccc1)C(=O)CN1CCCC1=O` gave TDP1 cell CPT 13%, TDP1 cell noCPT -5% and ClpP mod -2%.
For CC(=O)c1ccc2c(c1)C1C(Cl)C(Sc3ccccc3[N+](=O)[O-])CC1C(c1ccccc1)N2 (configuration not stated) the results were TDP1 inh 8%, TDP1 cell CPT 12µM*, TDP1 cell noCPT 15µM* and ClpP mod 6%.
`COc1ccc(C(=O)Cn2c(NCCO)nc3ccccc32)cc1` gave TDP1 inh -1%, TDP1 cell CPT 16µM* and TDP1 cell noCPT inconclusive.
C[C@]12[C@H](O)CC3C(CC[C@@H]4C[C@@H](O)CC[C@]34C)[C@@]1(O)CC[C@@H]2C1=CC(=O)OC1 (some centres not stated) was read as TDP1 inh 12%[56.1 µM], TDP1 cell CPT inconclusive and TDP1 cell noCPT inconclusive.
`CCCC1=Nc2cc(C(=O)NCCCN(CC)CC)ccc2Sc2ccccc21` gave TDP1 inh 0%, TDP1 cell CPT inconclusive, TDP1 cell noCPT 29µM* and ClpP mod 3%.
COc1cccc2c1C(=O)c1c(O)c3c(c(O)c1C2=O)C[C@@](O)(C(=O)CO)C[C@@H]3O[C@H]1C[C@H](N)[C@H](O[C@@H]2CCCCO2)[C@H](C)O1 was read as TDP1 cell CPT 0.19µM* and TDP1 cell noCPT 0.34µM*.
Screening CCCOc1ccc(C(=O)Nc2ccc(-c3cc4ccccc4oc3=O)c(C)c2)cc1 returned TDP1 inh -2%[2.28 µM], TDP1 cell CPT 10µM*, TDP1 cell noCPT 5.2µM* and ClpP mod 4%.
Screening CC1CCN(C(=O)CCl)CC1 returned TDP1 inh 2%, TDP1 cell CPT inconclusive, TDP1 cell noCPT 16µM* and ClpP mod 0%.
Screening O=S1(=O)OCCC(c2ccccc2)N1Cc1ccccc1 (configuration not stated) returned TDP1 cell CPT inconclusive, TDP1 cell noCPT -22% and ClpP mod 0%.
CCCCCN1C(=O)c2cc(OC)ccc2[C@@]2(C(=O)OCC)Cc3cc(OC)ccc3[C@@H]12 was read as TDP1 cell CPT 10µM*, TDP1 cell noCPT 5.2µM* and ClpP mod -2%.
Screening CCC1(CCC(C)C)C(=O)NC(=S)NC1=O returned TDP1 cell CPT 7% and TDP1 cell noCPT -5%.
Cc1cccc(C)c1-n1nnnc1C(CCc1ccccc1)N1CCC2(CC1)C(=O)NCN2c1ccccc1 (configuration not stated) was read as TDP1 cell CPT inconclusive, TDP1 cell noCPT inconclusive and ClpP mod -6%.
Screening CN(C)CCN=Cc1c(O)n(CCC2=CCCCC2)c(=O)[nH]c1=O returned TDP1 inh 0%, TDP1 cell CPT -3%, TDP1 cell noCPT 14% and ClpP mod -3%.
Screening CN(C)c1nc(OCCNC(=O)COc2ccc(Cl)cc2Cl)nc(N2CCCCC2)n1 returned TDP1 inh 2%, TDP1 cell CPT 9.2µM*, TDP1 cell noCPT 12µM* and ClpP mod 1%.

From PubChem
